Assay results as given in PubChem BioAssay.
“And” between values parts separate entries of the source, which are not always exact repeats. Equal entries are not always repeated. Records with an inconclusive call do not appear. The source made the active and inactive calls. Unless noted, no rule for the calls is given here.

Tests used:
[1] = target: ATP-dependent translocase ABCB1 (Homo sapiens) (UniProt P08183); assay: MDR1 (ABCB1) efflux transporter inhibition, cell-based (AID 377; in the data active = fluorescence slope change above about 50%); settings: MDR1-expressing cells, fluorescent substrate accumulation slope; stronger effect = higher value; concentration not given here
Chain of ATP-dependent translocase ABCB1 (Homo sapiens) (P08183 whole entry, looked up): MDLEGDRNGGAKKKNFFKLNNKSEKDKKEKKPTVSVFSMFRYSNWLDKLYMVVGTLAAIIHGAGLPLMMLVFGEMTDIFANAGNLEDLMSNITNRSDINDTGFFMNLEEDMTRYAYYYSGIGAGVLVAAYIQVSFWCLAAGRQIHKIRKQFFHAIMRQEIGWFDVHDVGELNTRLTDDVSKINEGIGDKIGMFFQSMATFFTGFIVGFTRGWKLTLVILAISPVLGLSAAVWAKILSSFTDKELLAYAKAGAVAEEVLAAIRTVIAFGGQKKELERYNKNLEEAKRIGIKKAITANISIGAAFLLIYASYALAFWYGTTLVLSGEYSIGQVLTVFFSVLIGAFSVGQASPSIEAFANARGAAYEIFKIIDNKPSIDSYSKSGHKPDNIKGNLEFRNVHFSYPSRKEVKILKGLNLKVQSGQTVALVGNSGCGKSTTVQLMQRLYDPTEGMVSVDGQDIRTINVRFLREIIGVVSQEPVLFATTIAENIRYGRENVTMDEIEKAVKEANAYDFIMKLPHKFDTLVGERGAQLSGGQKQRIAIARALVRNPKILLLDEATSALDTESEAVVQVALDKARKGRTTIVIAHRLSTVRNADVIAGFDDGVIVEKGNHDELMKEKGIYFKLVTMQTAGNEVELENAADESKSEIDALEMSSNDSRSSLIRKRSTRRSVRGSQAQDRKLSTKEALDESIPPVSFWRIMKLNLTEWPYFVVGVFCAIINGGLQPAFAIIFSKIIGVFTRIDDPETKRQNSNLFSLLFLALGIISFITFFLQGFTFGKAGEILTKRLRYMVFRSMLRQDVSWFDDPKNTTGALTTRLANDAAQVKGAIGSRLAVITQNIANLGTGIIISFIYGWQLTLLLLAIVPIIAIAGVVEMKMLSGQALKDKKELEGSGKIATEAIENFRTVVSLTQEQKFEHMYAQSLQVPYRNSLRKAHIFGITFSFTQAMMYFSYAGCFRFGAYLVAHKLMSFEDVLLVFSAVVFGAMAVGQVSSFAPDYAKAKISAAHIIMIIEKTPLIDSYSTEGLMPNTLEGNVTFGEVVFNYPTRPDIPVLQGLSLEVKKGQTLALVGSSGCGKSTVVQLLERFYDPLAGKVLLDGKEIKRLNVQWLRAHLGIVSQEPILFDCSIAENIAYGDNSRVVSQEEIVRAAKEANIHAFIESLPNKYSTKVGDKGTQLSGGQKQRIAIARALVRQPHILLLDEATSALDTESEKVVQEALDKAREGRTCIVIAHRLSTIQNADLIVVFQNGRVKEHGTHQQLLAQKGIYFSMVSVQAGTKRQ

[2] = hESC survival regulators, cell-based (AID 493140); settings: human embryonic stem cell survival screen; stronger effect = higher value;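 also: cells exposed to compounds for four days before counting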
[3] = liver-stage malaria parasite growth inhibition, primary screen, cell-based, HepG2, luciferase luminescence, HepG2 viability (AID 624349; in the data active = parasite load remaining mostly below about 12%, no sharp cut-off; inactive = mostly above about 10%;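 also: 100% = mean of DMSO negative control wells on the same plate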); settings: P. berghei liver stage in HepG2, luciferase luminescence, concentration not given here; parasite load remaining: stronger effect = lower value; viability: measured here: HepG2 viability without parasites
[4] = differential killing of epithelial or mesenchymal cells, primary screen, imaging, PC-3E GFP, TEM4-18 mCherry, co-culture (AID 1345086;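 active = compounds killing one labelled cell type while sparing the other, by normalised counts and ratio limits, not self-fluorescent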;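 as to all read-outs here: cells exposed to compound for 72 h before imaging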;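 as to red/green cell ratio (normalised): normalised mesenchymal count divided by normalised epithelial count so high means epithelial killing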); settings: imaging cell counts, at 1 µM; for red/green cell ratio (normalised): actives lie on both sides
[5] = sensitizers of A549 cells to miR-34 induction, primary screen, imaging, A549 dox-inducible miR-34, nuclei and caspase counts (AID 1347080;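 active = compounds whose cell count with miR-34 switched on is under 0.7 times the count with it off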); settings: A549 miR-34 inducible, Hoechst nuclei count, 48 h
[6] = target: Mitogen-activated protein kinase 7 (Homo sapiens) (UniProt Q13164); assay: ERK5 transactivation activators in reporter cells, primary screen, cell-based, HTS (AID 1508626;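 active = luciferase signal above three times the same-plate solvent-only control wells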;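 also: luciferase driven by Gal4-ERK5 fusion binding five Gal4 sites before minimal TATA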); settings: HeLa Gal4-ERK5 transactivation, 18 h, at 5 µM, stronger effect = higher value
Chain of Mitogen-activated protein kinase 7 (Homo sapiens) (Q13164 whole entry, looked up, the tested form may be a part): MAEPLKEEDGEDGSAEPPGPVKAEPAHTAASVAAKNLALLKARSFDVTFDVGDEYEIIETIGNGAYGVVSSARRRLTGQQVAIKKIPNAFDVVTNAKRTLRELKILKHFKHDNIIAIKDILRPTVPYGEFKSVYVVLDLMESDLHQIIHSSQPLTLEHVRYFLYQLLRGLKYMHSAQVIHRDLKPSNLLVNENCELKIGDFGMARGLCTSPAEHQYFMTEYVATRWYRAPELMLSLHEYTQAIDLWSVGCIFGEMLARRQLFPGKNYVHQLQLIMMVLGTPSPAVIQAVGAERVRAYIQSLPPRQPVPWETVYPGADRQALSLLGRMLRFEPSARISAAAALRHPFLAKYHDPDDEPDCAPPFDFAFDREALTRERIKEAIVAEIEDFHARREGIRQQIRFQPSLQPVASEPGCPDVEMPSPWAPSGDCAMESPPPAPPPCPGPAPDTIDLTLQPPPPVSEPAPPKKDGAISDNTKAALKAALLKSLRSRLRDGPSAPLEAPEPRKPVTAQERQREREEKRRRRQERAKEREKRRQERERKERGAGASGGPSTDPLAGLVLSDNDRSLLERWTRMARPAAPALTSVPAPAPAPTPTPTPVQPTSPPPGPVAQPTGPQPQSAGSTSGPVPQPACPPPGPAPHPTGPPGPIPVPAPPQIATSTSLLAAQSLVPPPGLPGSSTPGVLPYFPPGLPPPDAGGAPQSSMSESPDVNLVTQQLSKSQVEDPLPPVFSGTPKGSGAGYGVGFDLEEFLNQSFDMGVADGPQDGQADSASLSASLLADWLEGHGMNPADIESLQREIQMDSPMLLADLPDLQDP

[7] = circadian clock period modulators, cell-based, LOPAC library, luminescence reporter (AID 2774); settings: circadian reporter cells, at 7 µM, actives lie on both sides;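 also: values are relative to mean of DMSO wells on each plate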
[8] = test system: Hepatitis C virus NS3 helicase; assay: HCV NS3 helicase inhibitors, primary screen, biochemical, fluorescence polarization, LOPAC1280 library (AID 687035; in the data active = inhibition above about 37%); settings: Purified HCV NS3 helicase, Cy5-dT15 ssDNA binding fluorescence polarization; stronger effect = higher value; concentration not given here
[9] = Cy5 fluorescence quenching or enhancement artefacts, artefact control for HCV NS3 helicase inhibitor project, biochemical, LOPAC1280 (AID 687037); settings: Cy5-DNA-NS3h complex fluorescence interference counterscreen
[10] = test system: Aerobactin synthetase IucA (Klebsiella pneumoniae); assay: IucA aerobactin synthetase inhibitors, biochemical, Tocris library, absorbance (AID 1345561); settings: purified IucA enzyme assay, absorbance (OD) read-out; stronger effect = lower value;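 tested at 8 µM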;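 also: 100% = enzyme without compound and 0% = no enzyme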
[11] = test system: Aerobactin synthetase IucA (Klebsiella pneumoniae, hypervirulent); assay: IucA enzyme inhibition, biochemical, LOPAC library, absorbance readout (AID 1346212); settings: IucA enzyme assay, absorbance (OD) readout; stronger effect = lower value;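 tested at 8 µM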;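 also: 100% = no compound wells and 0% = no enzyme wells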
[12] = growth inhibition of DIPG glioma cells, dose response, cell-based, SU-DIPG-XVII, MIPE5.0, CellTiter-Glo, qHTS (AID 1347060; cut-off not given, nearly all actives have AC50 up to about 26 µM); settings: SU-DIPG-XVII viability, CellTiter-Glo ATP luminescence
[13] = growth inhibition of DIPG glioma cells, dose response, cell-based, SU-DIPG-XIII, MIPE4.0, CellTiter-Glo, qHTS (AID 1347061; cut-off not given, nearly all actives have AC50 up to about 37 µM;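 also: cells exposed to compound for 48 hours before readout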); settings: SU-DIPG-XIII viability, CellTiter-Glo ATP luminescence
[14] = growth inhibition of DIPG glioma cells, dose response, cell-based, JHH-DIPG-1, MIPE4.0, CellTiter-Glo, qHTS (AID 1347062; cut-off not given, nearly all actives have AC50 up to about 27 µM;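 as to AC50: cells exposed to compound for two days before readout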); settings: JHH-DIPG-1 viability, CellTiter-Glo ATP luminescence
[15] = growth inhibition of DIPG glioma cells, dose response, cell-based, SU-DIPG-IV, MIPE4.0, CellTiter-Glo, qHTS (AID 1347063; cut-off not given, nearly all actives have AC50 up to about 30 µM;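 also: compound exposure lasted 48 hours before the viability readout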); settings: SU-DIPG-IV viability, CellTiter-Glo ATP luminescence
[16] = viability loss in pontine glioma line – cell-based, SU-DIPG-XXV, MIPE5.0, CellTiter-Glo, qHTS, dose response (AID 1347065; cut-off not given, nearly all actives have AC50 up to about 26 µM;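 also: cells exposed to compound for 48 hours before ATP readout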); settings: CellTiter-Glo ATP luminescence
[17] = SU-DIPG-VI glioma cell viability, MIPE4.0 library, CellTiter-Glo luminescence, qHTS (AID 1347066; cut-off not given, nearly all actives have AC50 up to about 30 µM;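 also: cells exposed to compound for 48 hours before readout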); settings: CellTiter-Glo ATP luminescence
[18] = JHH-DIPG-1 glioma cell viability, MIPE5.0 library, CellTiter-Glo luminescence, qHTS (AID 1347067; cut-off not given, nearly all actives have AC50 up to about 26 µM;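 also: cells exposed to compound for 48 hours before readout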); settings: JHH-DIPG-1 glioma viability, CellTiter-Glo ATP luminescence
[19] = viability rescue of complex I mutant cybrids, primary screen, cell-based, galactose medium, ATP luminescence (AID 1645843;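 active = z-score of at least 1.8 in each of two replicates, scored against plate mean and spread of sample wells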;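 also: positive z means more ATP and so rescue of galactose-driven cybrid death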); settings: complex I mutant cybrid cells, 72 h, stronger effect = higher value
[20] = phospholipid biosynthesis inhibitors in animal cells, primary screen, cell-based, LOPAC library, screen 4 (AID 1347384); settings: phospholipid biosynthesis inhibition screen, at 10 µM
[21] = survival rescue of mitochondrial mutant cells in low glucose, primary screen, MELAS cybrids, Rieske KO mouse fibroblasts, CellTiter-Glo (AID 1508586;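 active = mean z-score across replicates of 1.96 or higher in either the MELAS or the Rieske mutant cell line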;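 also: z relative to plate mean and SD of compound and empty wells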)
[22] = growth inhibition of DIPG glioma cells, dose response, cell-based, SU-DIPG-XIII, MIPE5.0, CellTiter-Glo, qHTS (AID 1347064; cut-off not given, nearly all actives have AC50 up to about 23 µM); settings: SU-DIPG-XIII viability, CellTiter-Glo ATP luminescence
[23] = SU-DIPG-XXV glioma cell viability, MIPE5.0 library, qHTS (AID 1347068; cut-off not given, nearly all actives have IC50 up to about 30 µM)
[24] = measured here: epithelial PC-3E GFP cell survival
[25] = measured here: mesenchymal TEM4-18 mCherry cell survival
[26] = measured here: relative caspase fold change +Dox/-Dox
[27] = measured here: total cells with miR-34 induction, stronger effect = lower value
[28] = measured here: total cells without miR-34 induction

c1cncc(C2=NCCC2)c1
fluorescence slope change [1]: 24.1% (inactive)
survival [2]: 4.17 (inactive)
parasite load remaining [3]: 113% (inactive)
viability [3]: 106%
red/green cell ratio (normalised) [4]: 0.94 (inactive)
normalised cell number [4, 24]: 1
normalised cell number [4, 25]: 0.94
fold change ([5]; stronger effect = lower value): 0.891 (inactive)
fold change [5, 26]: 1.54
cell count [5, 27]: 7680
cell count [5, 28]: 8620
luciferase signal [6]: 48 AU (inactive)

CCCN1CCO[C@@H]2c3cc(O)ccc3OC[C@H]21
period change [7]: -0.065 hour (inactive) and 0.1 hour (inactive)
inhibition [8]: -4% (inactive) and -2% (inactive)
fluorescence ratio (interference) [9]: 1 (inactive)
remaining activity [10]: 109% (inactive)
remaining activity [11]: 102% (inactive)
outcome [12]: inactive
outcome [13]: inactive
outcome [14]: inactive
outcome [15]: inactive
outcome [16]: inactive
outcome [17]: inactive
outcome [18]: inactive
fold change ([5]; stronger effect = lower value): 0.978 (inactive) and 0.932 (inactive)
fold change [5, 26]: 1.67 and 0.977
cell count [5, 27]: 9750 and 8460
cell count [5, 28]: 9980 and 9070
z-score [19]: 0.53 (inactive) and -0.06 (inactive)

c1ccc(CCCN2CCN(CCOC(c3ccccc3)c3ccccc3)CC2)cc1
period change [7]: -0.025 h (inactive)
inhibition [8]: 0% (inactive)
fluorescence ratio (interference) [9]: 1 (inactive)
remaining activity [10]: 117% (inactive)
remaining activity [11]: 104% (inactive)
AC50 [14]: 20.9 µM (active)
AC50 [15]: 23.5 µM (active)
fold change ([5]; stronger effect = lower value): 1.21 (inactive) and 0.966 (inactive)
fold change [5, 26]: 1.16 and 0.645
cell count [5, 27]: 3120 and 2750
cell count [5, 28]: 2580 and 2850
outcome [20]: inactive
z-score [19]: -1.04 (inactive) and -1.21 (inactive)

C[C@]12N[C@H](Cc3ccccc31)c1ccccc12
fluorescence slope change [1]: 55.9% (active)
period change [7]: 0.055 h (inactive)
survival [2]: 15.6 (inactive)
parasite load remaining [3]: 44.8% (inactive) and 97.8% (inactive)
viability [3]: 70.4% and 87.5%
inhibition [8]: -1% (inactive)
fluorescence ratio (interference) [9]: 1 (inactive)
remaining activity [10]: 117% (inactive)
remaining activity [11]: 89.7% (inactive)
fold change ([5]; stronger effect = lower value): 1.14 (inactive) and 0.978 (inactive) and 0.959 (inactive)
fold change [5, 26]: 0.783 and 1.01 and 0.875
cell count [5, 27]: 10200 and 8980 and 9270
cell count [5, 28]: 8990 and 9190 and 9660
outcome [20]: inactive
z-score ([21]; MELAS cybrid survival, CellTiter-Glo 48 h, stronger effect = higher value): 0.143 (inactive)
z-score ([21]; Rieske KO mouse fibroblast survival, CellTiter-Glo 72 h): 0.47
z-score [19]: -0.205 (inactive) and 0.805 (inactive)

COC(=O)[C@@H]1C[C@H](OC(C)=O)C(=O)[C@H]2[C@@]1(C)CC[C@H]1C(=O)O[C@H](c3ccoc3)C[C@]21C
red/green cell ratio (normalised) [4]: 1.04 (inactive)
normalised cell number [4, 24]: 0.84
normalised cell number [4, 25]: 0.87
luciferase signal [6]: 52 AU (inactive)

O=C(N[C@H]1CN2CCC1CC2)c1ccc(Cl)cc1
inhibition [8]: -1% (inactive)
fluorescence ratio (interference) [9]: 1 (inactive)
remaining activity [10]: 93.4% (inactive)
remaining activity [11]: 109% (inactive)
outcome [12]: inactive
outcome [14]: inactive
outcome [15]: inactive
outcome [22]: inactive
outcome [16]: inactive
outcome [18]: inactive
outcome [23]: inactive
fold change ([5]; stronger effect = lower value): 1.07 (inactive)
fold change ([5]; stronger effect = lower value, cell number ratio, induced over uninduced): 0.932 (inactive)
fold change [5, 26]: 1.52 and 1.27
cell count [5, 27]: 10700 and 8830
cell count [5, 28]: 10000 and 9480
outcome [20]: inactive
z-score [19]: 0.385 (inactive) and 0.125 (inactive)
